Screens: PubChem, Buhrlage Lab, Dana-Farber Cancer Institute and Novartis Institutes for BioMedical Research (Cambridge, Mass)
USP30 inh – inhibitors of human USP30 deubiquitinase; 47,000 tested, 5.3% active; purified USP30, Ub-rhodamine cleavage fluorescence; AID 1645860; inhibition, % at 25 µM; Q70CQ3
Target sequence (Q70CQ3 whole entry, looked up): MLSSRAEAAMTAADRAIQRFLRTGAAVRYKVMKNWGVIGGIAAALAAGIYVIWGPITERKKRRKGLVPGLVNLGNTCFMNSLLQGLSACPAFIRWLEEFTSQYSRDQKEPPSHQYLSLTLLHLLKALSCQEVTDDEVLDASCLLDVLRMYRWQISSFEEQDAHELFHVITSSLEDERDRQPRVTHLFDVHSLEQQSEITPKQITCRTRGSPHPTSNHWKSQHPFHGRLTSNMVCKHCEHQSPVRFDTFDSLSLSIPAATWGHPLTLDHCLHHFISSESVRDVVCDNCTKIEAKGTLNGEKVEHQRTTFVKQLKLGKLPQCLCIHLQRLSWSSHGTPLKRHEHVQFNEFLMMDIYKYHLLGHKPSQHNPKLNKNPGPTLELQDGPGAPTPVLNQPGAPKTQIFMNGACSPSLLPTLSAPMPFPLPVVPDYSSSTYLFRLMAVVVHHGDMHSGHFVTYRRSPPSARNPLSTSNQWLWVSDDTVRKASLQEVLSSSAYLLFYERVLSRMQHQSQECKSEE
UCHL1 inh – human UCHL1 deubiquitinase inhibition | AID 1645859 | inhibition, % at 20 µM | purified UCHL1, Ub-rhodamine cleavage fluorescence | 47,000 tested, 0.2% active
USP8 inh – human USP8 deubiquitinase inhibition; AID 1645853; purified USP8, Ub-rhodamine cleavage fluorescence, 30 min; inhibition, % at 20 µM; 47,000 tested, 4.2% active
USP17 inh – blocks human USP17 ubiquitin-rhodamine cleavage. A8MUK1. purified USP17, Ub-rhodamine cleavage fluorescence, 3 h. inhibition, % at 50 µM. 47,000 tested, 6.5% active
USP10 block – blocks human USP10 ubiquitin-rhodamine cleavage; Q14694; purified USP10, Ub-rhodamine fluorescence, 60 min; inhibition, % at 20 µM; 47,000 tested, 1.1% active; AID 1645856
USP7 block – blocks human USP7 ubiquitin-rhodamine cleavage. Q93009. purified USP7, Ub-rhodamine cleavage fluorescence. inhibition, % at 20 µM. 47,000 tested, 0.3% active. AID 1645854
Of the large screens only hits and unclear results are named; the others gave an inactive call. The list is not random: actives were taken first. Their share in the collection is about 12%. No stated cut-off is given here; in the data, active means inhibition above about 30%; inactive means the rest.

COc1ccc(NC(=O)CC2C(=O)N(c3ccc(Cl)cc3)C(=O)N2Cc2cccnc2)cc1 (centres undefined)	none
Cc1ccccc1CNC(=O)c1ccc(-c2ccc(N3CCCC3)nn2)cc1	USP17 inh 48
CCc1cccc(N2C(=O)c3ccccc3C2C(=O)NCc2ccccc2OC)c1 (centres undefined)	USP8 inh 32
CC1=C(C)C(N(c2ccccc2)c2ccccc2)N(CCC(C)C)C1=O (centres undefined)	USP8 inh 95, USP17 inh 76
O=C(Cn1nc(-c2ccc3c(c2)OCCO3)ccc1=O)Nc1ccc(Oc2ccccc2)cc1	USP17 inh 31
COc1cc(NC(=O)Cc2ccccc2)ccc1NC(=O)c1cc2ccccc2o1	USP30 inh 41, USP17 inh 70, USP10 block 34
COc1cnc(CSc2ccc(C)cc2)cc1OCC(=O)Nc1ccccc1	USP30 inh 36
Cc1cnc(N2CCC3(CC2)CN(Cc2ccccn2)C(=O)CO3)nc1	none
COc1cccc(C(=O)Nc2ccc(-n3cnnn3)cc2)c1	USP30 inh 51, USP17 inh 32
Cc1cccc(N2CCCC(N(C)C(=O)c3cc(C)[nH]c(=O)n3)C2)n1 (centres undefined)	none
COc1cccc(C(=O)Nc2nc(-c3ccco3)c(-c3ccco3)s2)c1	UCHL1 inh 52, USP8 inh 62, USP17 inh 44, USP7 block 50
O=C(NC1CC1)N1CC[C@@H]2[C@H](C1)CN2C(=O)c1cccc(C(F)(F)F)c1	none
CC(C)n1cc2cc(C(=O)NC3CCN(Cc4ccccc4)CC3)sc2c1	USP8 inh 51
O=c1ccc(-c2noc(/C=C/c3ccc4c(c3)OCO4)n2)c[nH]1	USP17 inh 47
Cc1ccccc1NC(=O)C(Sc1ccc(NC(=O)c2ccccc2C(=O)O)cc1)c1ccccc1 (centres undefined)	none
Cn1c(CCN2CCCC2)nc2cc(NC(=O)c3ccccc3)ccc21	USP17 inh 59
O=C(O)c1ccccc1C(=O)Nc1ccc(SC(C(=O)Nc2cccc(Cl)c2)c2ccccc2)cc1 (centres undefined)	USP17 inh 51, USP10 block 52
Cc1ncoc1C(=O)N1CCN([C@H]2C[C@H]3C[C@@H](c4ccccc4)OC[C@@]3(C)C2)CC1	none
CCN1CCCC1CN(Cc1cc2cc(OC)ccc2[nH]c1=O)C(=O)NCc1ccccc1 (centres undefined)	USP17 inh 53
Cc1cccc(CN2CCN(C3CCOCC3)CC(C(N)=O)C2)n1 (centres undefined)	none
Cc1cc(N2C(=O)OCC2Cc2ccccc2)nc(C2CCN(S(C)(=O)=O)CC2)n1 (centres undefined)	none
CCC(C)N1CNc2c(c(=O)[nH]c(=O)n2Cc2ccco2)C1 (centres undefined)	USP30 inh 39, USP10 block 31 (no result: USP17 inh)
COc1ccc(-n2nnc(C(=O)Nc3ccc(F)cc3F)c2C)cc1	none
O=C(Nc1ccc(S(=O)(=O)N2CCCC2)cc1)c1ccccc1C(F)(F)F	none
O=C(NCc1nc(-c2ccc(N3CCCCCC3)cc2)no1)c1ccccc1	none
Cc1cc2nc(N3CCOCC3)n(CC(=O)Nc3ccccc3)c(=O)c2n1C	none
Cc1cccc(-n2cnc(C(=O)NCc3ccc(F)cc3)c2)n1	USP30 inh 35.5, USP8 inh 34.0, USP17 inh 83.3
COc1ccccc1NC(=O)N1CCC2(C1)Nc1cccnc1NC2=NCc1ccccc1 (centres undefined)	none
O=C(Nc1ccc(-n2cncn2)cc1)c1ccccc1N1CCOCC1	none
c1ccc(CSc2ccc3nnc(-c4ccccn4)n3n2)nc1	none
CC(C)c1nc(SCc2nc3ccccc3c(=O)n2-c2ccccc2)c2ccccc2n1	none
COc1ccc(OC)c(NC(=O)CNC(c2ccccc2)c2ccccc2)c1	USP30 inh 33
O=C(c1cccc(Cl)c1)N1CCN(c2cc(-c3cccnc3)[nH]n2)CC1	none
COc1ccc(Cn2nnc(C(=O)NC3CCCCC3)c2-n2cccc2)cc1	USP8 inh 48.7, USP17 inh 48.1
O=C(Cn1c(=O)c2cccn2c2ccccc21)NCc1ccc(F)cc1	none
Cc1ccccc1NC(=O)CN1C(=O)CC(c2ccccc2)S(=O)(=O)c2ccccc21 (centres undefined)	none
COc1ccccc1OCC(=O)N1CCC(c2nc3ccccc3cc2C(N)=O)CC1	USP30 inh 34
Cc1ccc(N(C)C(=O)[C@H]2[C@@H]3C[C@@H]4[C@H]2C(=O)O[C@@H]4C3)cc1	none
Cc1cc(F)ccc1NC(=O)CN1C(=O)C2CCCN2C(=O)c2cc(F)ccc21 (centres undefined)	none
O=C(Nc1ccccc1C(=O)N1CCCC1)c1ccc(CN2CCc3ccccc3C2)cc1	USP8 inh 40
Cc1ccc(C(C)C)c(OCc2nc3ccccc3n2CC(C)C)c1	none
O=C(c1ccncc1)c1c[nH]c2ccc(Br)cc2c1=O	none (no result: USP30 inh)
Cc1ccc(Cn2nnc3c(=O)n(Cc4nc(-c5ccc(C)cc5)no4)cnc32)cc1	USP17 inh 34
COc1cccc(CNC(=O)c2cc(S(=O)(=O)N3CCCC3)c(C)n2C)c1	none
COC(=O)CCCNC(=O)C1c2ccccc2C(=O)N(Cc2ccccc2)C12CCCC2 (centres undefined)	USP8 inh 45.2
O=C(Nc1ccccn1)N1C[C@@H]2c3nccn3-c3ccccc3[C@@H]2C1	USP30 inh 34
O=C(CCCc1nnc2c(=O)n(-c3cccc(F)c3)ccn12)Nc1ccccc1	USP8 inh 47, USP17 inh 38
CC1(C)Oc2ccc(C(=O)N3CCC([C@@H]4NC(=O)N[C@H]5OCCC[C@H]54)CC3)cc2NC1=O	USP30 inh 32
COc1cccc(CC(=O)N2CC[C@H]3N(C)CC[C@@]3(C(=O)N3CCCC3)CC2)c1	none
Cc1ccc(C)c(NC(=O)COC(=O)C(Cc2c[nH]c3ccccc23)NC(=O)c2ccccc2Cl)c1 (centres undefined)	none
COc1ccc(-n2ccn3c(CCC(=O)Nc4cccc(C)c4)nnc3c2=O)cc1	USP8 inh 36
O=C(CSc1ccc(N2CCOCC2)nn1)Nc1ccc(Cl)cc1	none
Cc1ccc(Nc2nc(C(=O)N3CCN(c4ccccn4)CC3)cc3occc23)cc1Cl	none
CC(=O)Nc1c(-c2ccncc2)nsc1C(=O)NCc1ccc(C)c(C)c1	none
COc1ccc(C(=O)c2nnn(-c3ccc(OC(F)(F)F)cc3)c2C)cc1	USP8 inh 33
c1cc(N2CCCCC2)ncc1-c1noc(CN2CCOCC2)n1	none
CC(=O)Nc1ccc(O)c(-c2nc3cc(C)ccc3o2)c1	USP17 inh 51
Cc1ccc(CN2CCc3nc4cc(C5CC5)[nH]n4c(=O)c3C2)s1	USP30 inh 32
CN1C(=O)COc2cc(-c3noc(C(=O)NCc4ccc(F)cc4)n3)ccc21	USP30 inh 76.0, USP8 inh 40.6, USP17 inh 54.0, USP10 block 54.8
CNc1nc(C2CCN(C(=O)C3CCCC3)CC2)nc2c1CCN(C(C)=O)C2	none
